# Out of some 63,000 compounds screened, about 1,100 (1.7%) were called active.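 The calls were made as follows: active = compounds whose percent cytotoxicity in the single-dose primary screen, scaled between solvent and toxic-drug controls, exceeds 50; inactive = the rest.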 This excerpt belongs to a sample that is enriched for actives. Results with a measured potency or affinity are listed apart.
# Experiment: cytotoxicity in KRAS-transformed pancreatic duct cells, primary screen, cell-based, fluorescence, HTS (AID 431);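 also: 0% = DMSO solvent wells and 100% = doxorubicin-treated wells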
# Settings: HPDE-C7K KRASV12 cells, Alamar Blue viability, 48 h; at 10 µM; active compounds read high
row,Compound,cytotoxicity
1,CC1=Nn2c(nnc2-c2n[nH]c3c2CCC3)SC1,-0.7% (inactive)
2,CCOC(=O)C1=C(C)Nc2nnnn2C1c1cccc(OC)c1OC (stereo unspecified),-16.1% (inactive)
3,O=C(Nc1cccc(C(F)(F)F)c1)c1cccnc1N1CCN(CCO)CC1,-13.4% (inactive)
4,CC1CCN(CC(O)COC2CCC(C(C)(C)C)CC2)CC1 (stereo unspecified),50.3% (active)
5,NC(=O)CSc1nnc(CNc2ccc(F)cc2)n1CC1CCCO1 (stereo unspecified),-7.7% (inactive)
6,N#Cc1ccc(-c2ccco2)nc1SCC(=O)c1ccc(Cl)cc1,19.1% (inactive)
7,C=Cn1ccnc1P(=S)(c1ccc2c(c1)c1ccccc1n2CC)c1nccn1C=C,63.9% (active)
8,O=S(=O)(Cc1ccccc1)NCc1ccccn1,1.9% (inactive)
9,O=C(CSc1nnc(-c2ccco2)o1)N1CCOCC1,-5.8% (inactive)
10,C=COC(=O)CSc1nc(-c2cccs2)ccc1C#N,40.6% (inactive)
11,COc1ccccc1NC(=O)C1=C(C)NC(SCC(=O)c2ccc(C)cc2)=C(C#N)C1c1ccco1 (stereo unspecified),38.3% (inactive)
12,CCOC(=O)c1c(C)[nH]c(C(=O)OCC(=O)N2CCc3ccccc32)c1C,-21.3% (inactive)
13,O=C1CSC(=S)N1c1cccnc1,-10.8% (inactive)
14,Cc1ccc(C(=O)c2coc3ccc(O)c(CN4CCN(C)CC4)c23)cc1,-9% (inactive)
15,Cc1ccc(C2CC(C(F)F)n3ncc(C(=O)Nc4cnn(Cc5ccccc5C)c4)c3N2)cc1 (stereo unspecified),21.9% (inactive)
16,CCn1c2c(c3cc(C(=O)O)ccc31)CCCC2=O,-19.1% (inactive)
17,O=C1CC(c2ccco2)CC2=C1C1c3ccccc3C(=O)N1c1ccccc1N2 (stereo unspecified),51.6% (active)
18,Cc1cccc2nc(Cn3c(=O)n(CCC(=O)NCc4ccco4)c(=O)c4sccc43)cc(=O)n12,2.4% (inactive)
19,CCOC(=O)N1CCN(C(=O)c2ccc3c(c2)sc2nc(-c4ccc(OC)cc4)cn23)CC1,19% (inactive)
20,Cc1cc(N2CCN(C(=O)c3ccco3)CC2)n2nc(C)c(-c3ccc(Cl)cc3)c2n1,12.8% (inactive)
21,COc1ccc2c(c1)c(=O)c(Br)c(C)n2Cc1ccccc1,0.5% (inactive)

row,Compound,cytotoxicity
1,CN(C)CCC(=O)c1ccc(Cl)cc1,13.3% (inactive)
2,O=C(Nc1nccs1)C1CCN(S(=O)(=O)c2cccnc2)CC1,-8.7% (inactive)
3,CC(=O)Nc1ccc(S(=O)(=O)N2CCC(NC(C)=O)(c3cccc(F)c3)CC2)cc1,8% (inactive)
4,O=C(NCc1ccc(F)cc1)c1cc2n(n1)C(C(F)(F)F)CC(C1CC1)N2 (stereo unspecified),-22% (inactive)
5,c1ccc2c(c1)nc(Nc1ccc3c(c1)OCO3)c1nnnn12,-10.2% (inactive)
6,CCOC(=O)c1sc2nc(NC(=O)C3CC3)sc2c1C,4.4% (inactive)
7,Cc1ccc(SC/C(O)=C(\C#N)c2nc3ccccc3n2C)cc1,20.5% (inactive)
8,Cc1cccc(-n2c(CCCN3C(=O)c4ccccc4C3=O)nc3ccccc3c2=O)n1,-9.8% (inactive)
9,O=C(O)c1ccc2c3c(ncnc13)-c1ccccc1C2=O,75.9% (active)
10,Cc1oc(-c2ccc(Cl)cc2)nc1CN1CCC(C(=O)N2CCN(c3ccccn3)CC2)CC1,8% (inactive)
11,CCCCCC/C(=N/O)c1ccccn1,51.6% (active)
12,O=C(Nc1ccc(-c2nc3ccccc3o2)cc1)C1CCCO1 (stereo unspecified),5.9% (inactive)
13,Cc1ccc(-c2cc(-c3ccc(C)o3)nc(N)c2C#N)cc1,-2.5% (inactive)
14,Cc1ccc(-c2nnn(CC(=O)N(Cc3cccs3)C(C(=O)NC3CCCC3)c3ccco3)n2)o1 (stereo unspecified),66.5% (active)
15,O=C(CN1CCN(Cc2ccccc2Cl)C1=O)N1CCCCCC1,-10.9% (inactive)
16,CNC(=O)C1CC(=O)N(Cc2ccc3c(c2)OCO3)C(=Nc2ccc(F)cc2)S1 (stereo unspecified),-2.3% (inactive)
17,CCCNC1=C(C)C(=O)CC1,15.5% (inactive)
18,Cc1ccc(O)c(CC(C)C)n1,5.8% (inactive)
19,CC(C)Cc1nc(C(N)=O)c2[nH]c(=O)n(-c3ccc(F)cc3)c2n1,-1.8% (inactive)
20,COc1ccccc1C(c1nnnn1CS(=O)(=O)c1ccc(C)cc1)N1CCSCC1 (stereo unspecified),-16.2% (inactive)
21,CC(=O)c1cccc(NC(=O)CN(Cc2ccccc2)S(C)(=O)=O)c1,-3.4% (inactive)

row,Compound,cytotoxicity
1,CCOc1ccccc1N1CCN(c2nc3ccccc3nc2C(C#N)C(=O)OC)CC1 (stereo unspecified),50.6% (active)
2,COC(=O)c1c(C)oc(C)c(C(=O)OC)c1=O,0.6% (inactive)
3,CSc1ccc(S(=O)(=O)Nc2ccc(N3CCOCC3)c(Cl)c2)cc1,-2.9% (inactive)
4,Cc1ccc2cc(CN(CCCO)S(=O)(=O)c3cccc4nsnc34)c(=O)[nH]c2c1C,-8.7% (inactive)
5,Nc1ccc(-c2nc3ccccc3[nH]2)cc1,-4.1% (inactive)
6,CCn1c(NC2CCCCC2)nc2ccccc21,15.1% (inactive)
7,COc1ccc(OC)c(NC(=O)CSc2nnc(CNC(=O)COc3ccc(Cl)cc3)o2)c1,-3% (inactive)
8,c1ccc2c(c1)[nH]c1c(N3CCOCC3)ncnc12,-3.2% (inactive)
9,Cc1nnc(SCC(=O)Nc2nsc(-c3ccccc3)n2)s1,11.4% (inactive)
10,CCCc1cc(=O)[nH]c(SCC(=O)c2cc(C)n(CCOC)c2C)n1,1.9% (inactive)
11,COc1ccc(CC(=O)N2CCN(C(=O)Cc3ccc(OC)cc3)CC2)cc1,-6.3% (inactive)
12,CCOC(=O)C(C)Sc1nc(-c2cccs2)ccc1C#N (stereo unspecified),59.5% (active)
13,CC1=Nn2c(nnc2C2CCCCC2)SC1,-19% (inactive)
14,CC(C)Cn1c(SCC(=O)NC2CCCc3ccccc32)nc(O)cc1=O (stereo unspecified),-9.4% (inactive)
15,C=CCNc1nnc(SC2CC(=O)N(c3ccc(OC)cc3)C2=O)s1 (stereo unspecified),77.3% (active)
16,CC(=O)Nc1cccc(OCC(O)Cn2cnc3ccccc32)c1 (stereo unspecified),3.6% (inactive)
17,c1ccc(-c2nnc(N3CCN(c4ccccn4)CC3)c3ccccc23)cc1,-2.1% (inactive)
18,COc1ccc(S(=O)(=O)n2ccnc2)c2cccnc12,-6.2% (inactive)
19,CCOC(=O)C(CCSC)NC(=O)CN (stereo unspecified),-9.8% (inactive)

# Reference: PubChem BioAssay AID431 (Sanford-Burnham Center for Chemical Genomics, 2006)
